# Calls of active or inactive are those of the source. Rule for the calls: active = hit-call score of the fitted dose curve at least 0.9, where 1 is the maximum; inactive = score below 0.9.
# System: not listed separately
# Test: ATG_RORE_CIS: Attagene CIS-FACTORIAL HepG2 Assay for human RAR-related Orphan Receptor Element (RORE) (AID 2282959)
# Settings: HepG2 Attagene cis-factorial RORE reporter, mRNA; actives raise or lower the signal
# Procedure, shortened: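 HepG2 cells carrying transiently transfected cis-regulated reporter units; RORE-driven reporter mRNA quantified 24 h post-dosing by RT-PCR, 6-FAM primer extension, HpaI digestion and capillary electrophoresis. Bidirectional fit versus DMSO.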
Compound,outcome,AC50
Cc1ccc(N)c(S(=O)(=O)O)c1,inactive,–
CC1CC(O)CC(C)(C)C1 (configuration not stated),inactive,–
O=C(O)CNc1ccccc1,inactive,–
Cc1ncc[nH]1,inactive,–
O=Cc1ccccc1S(=O)(=O)O,inactive,–
CCOc1ccc(NC(=O)CC(C)O)cc1 (configuration not stated),inactive,–
CC(C)(N=C=O)c1cccc(C(C)(C)N=C=O)c1,inactive,–
CCCCC1(COC(=O)CCC(=O)O)C(=O)N(c2ccccc2)N(c2ccccc2)C1=O,inactive,–
CC=Cc1ccc(OC)c(OC)c1,inactive,–
COC(=O)c1cccnc1,inactive,–
OCc1cccc(Oc2ccccc2)c1,inactive,–
C=C[Si]1(C)O[Si](C)(C=C)O[Si](C)(C=C)O[Si](C)(C=C)O1 (configuration not stated),inactive,–
CC(=O)C1(C)CC2=C(CCCC2(C)C)CC1C (configuration not stated),–,74.4 µM (active)
CC(C)=CCCC(C)CCOC=O (configuration not stated),inactive,–
CCCCCC(C=O)=Cc1ccccc1,inactive,–
COC(C)(C)CC(C)=O,inactive,–
CCc1ccc(O)cc1,inactive,–
C=CCOC(=O)CCCCCC,inactive,–
CCCN(CCC)S(=O)(=O)c1ccc(C(=O)O)cc1,inactive,–
C[Si]1(C)O[Si](C)(C)O[Si](C)(C)O1,inactive,–

Compound,outcome,AC50
CCCCCCOCCOCCO,inactive,–
CCCCCCCC(=O)OCCCCCC,inactive,–
Oc1ccc2cc(SSc3ccc4cc(O)ccc4c3)ccc2c1,–,33.5 µM (active)
NCc1ccco1,inactive,–
CCCCCCCCCCCCS(=O)(=O)Cl,inactive,–
CCC(C)=O,inactive,–
Cc1c(Cl)cccc1[N+](=O)[O-],inactive,–
COC(=O)C=C(C)CCC=C(C)C,inactive,–
CCc1ccc(O)c(OC)c1,inactive,–
CCCCCCCCc1ccc(S(=O)(=O)O)cc1,inactive,–
CCCCC1CCC(O)CC1 (configuration not stated),inactive,–
O=c1c(O)c(-c2ccc(O)cc2)oc2cc(O)cc(O)c12,inactive,–
CCCCCCC(O)CCCCCCCCCCC(=O)O (configuration not stated),inactive,–
CCCCC(CC)COC(C)=O (configuration not stated),inactive,–
CCNCCO,inactive,–
OC[C@H]1O[C@@H](Oc2ccc(O)cc2)[C@H](O)[C@@H](O)[C@@H]1O,inactive,–
O=C1CCCC=CCCCCCCCCCC1,inactive,–
CCOC(=O)C1OC1c1ccccc1 (configuration not stated),inactive,–
C#CC(C)(O)CC(C)C (configuration not stated),inactive,–

# System: not listed separately
# Test: ATG_Sox_CIS: Attagene CIS-FACTORIAL HepG2 Assay for human SRY-box transcription factor (SOX) (AID 2282960)
# Settings: HepG2 Attagene cis-factorial SOX reporter, mRNA; actives raise or lower the signal
# Procedure, shortened: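 HepG2 cells transiently transfected with multiple cis-regulated reporter units, then dosed for 24 h. Reporter mRNA quantified by RT-PCR, fluorescent labelling, HpaI digestion and capillary electrophoresis; bidirectional fit versus DMSO.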
row,Compound,outcome
1,Cc1ccc(N)c(S(=O)(=O)O)c1,inactive
2,CC1CC(O)CC(C)(C)C1 (configuration not stated),inactive
3,O=C(O)CNc1ccccc1,inactive
4,Cc1ncc[nH]1,inactive
5,O=Cc1ccccc1S(=O)(=O)O,inactive
6,CCOc1ccc(NC(=O)CC(C)O)cc1 (configuration not stated),inactive
7,CC(C)(N=C=O)c1cccc(C(C)(C)N=C=O)c1,inactive
8,CCCCC1(COC(=O)CCC(=O)O)C(=O)N(c2ccccc2)N(c2ccccc2)C1=O,inactive
9,CC=Cc1ccc(OC)c(OC)c1,inactive
10,COC(=O)c1cccnc1,inactive
11,OCc1cccc(Oc2ccccc2)c1,inactive
12,C=C[Si]1(C)O[Si](C)(C=C)O[Si](C)(C=C)O[Si](C)(C=C)O1 (configuration not stated),inactive
13,CC(=O)C1(C)CC2=C(CCCC2(C)C)CC1C (configuration not stated),inactive
14,CC(C)=CCCC(C)CCOC=O (configuration not stated),inactive
15,CCCCCC(C=O)=Cc1ccccc1,inactive
16,COC(C)(C)CC(C)=O,inactive
17,CCc1ccc(O)cc1,inactive
18,C=CCOC(=O)CCCCCC,inactive
19,CCCN(CCC)S(=O)(=O)c1ccc(C(=O)O)cc1,inactive
20,C[Si]1(C)O[Si](C)(C)O[Si](C)(C)O1,inactive

row,Compound,outcome
1,CCCCCCOCCOCCO,inactive
2,CCCCCCCC(=O)OCCCCCC,inactive
3,Oc1ccc2cc(SSc3ccc4cc(O)ccc4c3)ccc2c1,inactive
4,NCc1ccco1,inactive
5,CCCCCCCCCCCCS(=O)(=O)Cl,inactive
6,CCC(C)=O,inactive
7,Cc1c(Cl)cccc1[N+](=O)[O-],inactive
8,COC(=O)C=C(C)CCC=C(C)C,inactive
9,CCc1ccc(O)c(OC)c1,inactive
10,CCCCCCCCc1ccc(S(=O)(=O)O)cc1,inactive
11,CCCCC1CCC(O)CC1 (configuration not stated),inactive
12,O=c1c(O)c(-c2ccc(O)cc2)oc2cc(O)cc(O)c12,inactive
13,CCCCCCC(O)CCCCCCCCCCC(=O)O (configuration not stated),inactive
14,CCCCC(CC)COC(C)=O (configuration not stated),inactive
15,CCNCCO,inactive
16,OC[C@H]1O[C@@H](Oc2ccc(O)cc2)[C@H](O)[C@@H](O)[C@@H]1O,inactive
17,O=C1CCCC=CCCCCCCCCCC1,inactive
18,CCOC(=O)C1OC1c1ccccc1 (configuration not stated),inactive
19,C#CC(C)(O)CC(C)C (configuration not stated),inactive

# Target: Transcription factor Sp1 (Homo sapiens) (UniProt P08047)
# Sequence (P08047 whole entry, looked up): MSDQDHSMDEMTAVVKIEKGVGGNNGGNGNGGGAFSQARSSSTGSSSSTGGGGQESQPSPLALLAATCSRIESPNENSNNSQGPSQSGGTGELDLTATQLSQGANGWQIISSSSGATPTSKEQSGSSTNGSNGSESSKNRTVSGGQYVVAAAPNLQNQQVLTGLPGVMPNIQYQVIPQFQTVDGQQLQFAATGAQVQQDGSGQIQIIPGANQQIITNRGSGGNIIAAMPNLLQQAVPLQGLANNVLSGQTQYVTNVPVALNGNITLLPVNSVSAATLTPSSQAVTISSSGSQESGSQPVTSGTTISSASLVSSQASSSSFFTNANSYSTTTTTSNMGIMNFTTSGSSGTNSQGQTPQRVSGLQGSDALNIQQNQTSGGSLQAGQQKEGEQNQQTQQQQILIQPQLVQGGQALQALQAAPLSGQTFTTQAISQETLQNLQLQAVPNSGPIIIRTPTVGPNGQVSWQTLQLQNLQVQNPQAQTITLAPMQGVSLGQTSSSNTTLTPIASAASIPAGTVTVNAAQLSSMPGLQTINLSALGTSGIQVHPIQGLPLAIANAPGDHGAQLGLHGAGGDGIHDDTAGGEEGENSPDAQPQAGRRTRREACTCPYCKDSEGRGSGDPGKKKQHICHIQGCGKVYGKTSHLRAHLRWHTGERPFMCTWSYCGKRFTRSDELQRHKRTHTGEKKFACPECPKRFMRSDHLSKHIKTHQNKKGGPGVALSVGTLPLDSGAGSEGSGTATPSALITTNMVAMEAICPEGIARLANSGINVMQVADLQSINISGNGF
# Test: ATG_Sp1_CIS: Attagene CIS-FACTORIAL HepG2 Assay for human Specificity Protein 1 (Sp1) (AID 2282961)
# Settings: HepG2 Sp1 cis-reporter transcription, actives raise or lower the signal
# Procedure, shortened: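 HepG2 cells transiently transfected with multiplexed cis-regulated reporter constructs, chemical exposure 24 h. Reporter mRNA quantified by RT-PCR with capillary electrophoresis; bidirectional fit relative to DMSO.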
Compound,outcome,AC50
Cc1ccc(N)c(S(=O)(=O)O)c1,inactive,–
CC1CC(O)CC(C)(C)C1 (configuration not stated),inactive,–
O=C(O)CNc1ccccc1,inactive,–
Cc1ncc[nH]1,inactive,–
O=Cc1ccccc1S(=O)(=O)O,inactive,–
CCOc1ccc(NC(=O)CC(C)O)cc1 (configuration not stated),inactive,–
CC(C)(N=C=O)c1cccc(C(C)(C)N=C=O)c1,inactive,–
CCCCC1(COC(=O)CCC(=O)O)C(=O)N(c2ccccc2)N(c2ccccc2)C1=O,inactive,–
CC=Cc1ccc(OC)c(OC)c1,inactive,–
COC(=O)c1cccnc1,inactive,–
OCc1cccc(Oc2ccccc2)c1,inactive,–
C=C[Si]1(C)O[Si](C)(C=C)O[Si](C)(C=C)O[Si](C)(C=C)O1 (configuration not stated),inactive,–
CC(=O)C1(C)CC2=C(CCCC2(C)C)CC1C (configuration not stated),–,162 µM (active)
CC(C)=CCCC(C)CCOC=O (configuration not stated),inactive,–
CCCCCC(C=O)=Cc1ccccc1,inactive,–
COC(C)(C)CC(C)=O,inactive,–
CCc1ccc(O)cc1,inactive,–
C=CCOC(=O)CCCCCC,inactive,–
CCCN(CCC)S(=O)(=O)c1ccc(C(=O)O)cc1,inactive,–
C[Si]1(C)O[Si](C)(C)O[Si](C)(C)O1,inactive,–

Compound,outcome,AC50
CCCCCCOCCOCCO,inactive,–
CCCCCCCC(=O)OCCCCCC,inactive,–
Oc1ccc2cc(SSc3ccc4cc(O)ccc4c3)ccc2c1,–,75.2 µM (active)
NCc1ccco1,inactive,–
CCCCCCCCCCCCS(=O)(=O)Cl,inactive,–
CCC(C)=O,inactive,–
Cc1c(Cl)cccc1[N+](=O)[O-],inactive,–
COC(=O)C=C(C)CCC=C(C)C,inactive,–
CCc1ccc(O)c(OC)c1,inactive,–
CCCCCCCCc1ccc(S(=O)(=O)O)cc1,–,186 µM (active)
CCCCC1CCC(O)CC1 (configuration not stated),inactive,–
O=c1c(O)c(-c2ccc(O)cc2)oc2cc(O)cc(O)c12,inactive,–
CCCCCCC(O)CCCCCCCCCCC(=O)O (configuration not stated),inactive,–
CCCCC(CC)COC(C)=O (configuration not stated),inactive,–
CCNCCO,inactive,–
OC[C@H]1O[C@@H](Oc2ccc(O)cc2)[C@H](O)[C@@H](O)[C@@H]1O,inactive,–
O=C1CCCC=CCCCCCCCCCC1,–,48.8 µM (active)
CCOC(=O)C1OC1c1ccccc1 (configuration not stated),inactive,–
C#CC(C)(O)CC(C)C (configuration not stated),inactive,–

# From PubChem BioAssay (EPA / NIEHS)
